# Test results: PubChem BioAssay (NCI)
# Compounds without any hit were thinned out: in the full panel of roughly 83,000, 20% have a hit.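 Method: cells in 96-well plates; compound added at one concentration; 48 h incubation; percent growth measured; values under 10 scored active.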 Unmarked numbers belong to inactive results. Activity calls are given as the source filed them.
# Key:
# Test in all cases: NCI-60 one-dose screen, 48 h (100 = growth as untreated, 0 = no growth, -100 = all killed)
# Settings in all cases: 10 µM unless noted
# [1] = tested on: HCT-15 colon
# [2] = tested on: HT29 colon
# [3] = tested on: SNB-19 CNS
# [4] = tested on: U251 CNS
# [5] = tested on: PC-3 prostate
# [6] = tested on: SK-MEL-5 melanoma
# [7] = tested on: UACC-62 melanoma
# [8] = tested on: LOX IMVI melanoma
# [9] = tested on: SK-MEL-28 melanoma
# [10] = tested on: SNB-75 CNS
Structure (SMILES),growth [1],growth [2],growth [3],growth [4],growth [5],growth [6],growth [7],growth [8],growth [9],growth [10]
COc1ccc(OC)c(/C=C2\Oc3cc(O)ccc3C2=O)c1,75%,100%,95.5%,89.5%,95.5%,92.4%,89%,88.6%,88.5%,
O=c1[nH]c(-c2ccncc2)nc2sc3c(c12)CCCCCC3,76.1%,99%,,71.7%,90.1%,,88%,83.2%,101%,33.8%
O=C1c2cc(S(=O)(=O)O)ccc2C(=O)c2c1cccc2[N+](=O)[O-],110%,104%,106%,99.2%,96.3%,114%,110%,103%,121%,
CN1CCc2c(c3ccccc3c3ccccc23)C1,31.3%,37.7%,66.2%,,64%,,61.3%,,87.4%,66.1%
CC1=CN2C(=NC3=C(CCCC/C3=C\c3ccccc3)C2c2ccccc2)S1 (stereo unspecified),94.8%,91.7%,,96.5%,99.2%,,83.8%,97.5%,107%,82.5%
Clc1nc(-c2ccccn2)nc2sc3c(c12)CCCCCC3,84.2%,99.3%,,97.2%,92.2%,,96%,67.8%,89.3%,85%
CCOC(=O)C1=C(C)N2C(=NC3=C(CCCC/C3=C\c3ccccc3)C2c2ccccc2)S1 (stereo unspecified),96.9%,84.4%,,98.3%,87.6%,,85.5%,100%,98%,96.9%
O=S(=O)(Nc1ccccc1Cl)c1ccc(-c2cnc(C3CC3)o2)cc1,24.4%,12.5%,39.2%,25%,19.6%,17.3%,40.2%,44.5%,59.3%,
CC[Si](CC)(CC)OC1[C@@H](O[Si](CC)(CC)CC)[C@@H](CNC(=O)NC)O[C@H]1n1cnc2c(NC(=O)Nc3ccccc3)ncnc21 (stereo partly specified),86.2%,50.2%,,82.8%,11.2%,95.1%,73%,93.7%,,78.1%
c1ccc(-c2nc(N3CCOCC3)c3c4c(sc3n2)CCCCCC4)nc1,46.9%,65.9%,,50.3%,32.2%,,51.7%,69.6%,75.5%,29.4%
Cc1nc2ccc(Cl)cc2n1C,113%,98.8%,99.5%,99.7%,101%,99.6%,106%,108%,117%,
CCOC(=O)C1=C(C)N2C(=NC3=C(CCCC/C3=C\c3cc(OC)c(OC)c(OC)c3)C2c2cc(OC)c(OC)c(OC)c2)S1 (stereo unspecified),44.8%,66.8%,,67.7%,49.8%,,39.9%,74.1%,82.9%,89.4%
CN1CCN(c2nc(-c3ccncc3)nc3sc4c(c23)CCCCCC4)CC1,76.5%,24.3%,,63.5%,61.9%,,86.6%,64.9%,83.5%,14.5%
O=c1[nH]c(=S)[nH]c(=O)n1Cc1cccc2ccccc12,98.3%,110%,,93.1%,92.8%,,89.7%,94.3%,103%,81.8%
O=c1oc2ccccc2cc1-c1csc(N=Nc2c(O)[nH]c3ccc(Br)cc23)n1,105%,109%,95.8%,103%,102%,96.5%,,99.9%,101%,
Cn1c(=O)c2c(-c3ccccc3F)n(-c3ccc4c(c3)OCO4)cc2n(C)c1=O,87.8%,112%,99.6%,92.1%,74.7%,67.3%,86.2%,95.9%,100%,
O=c1[nH]c(=S)c2c(n1CCCO)CCC2,101%,,102%,101%,103%,101%,97.2%,96.5%,111%,88%
Cc1cc(O)cc2c1[C@H]1CC[C@]3(C)[C@@H](O)CC[C@H]3[C@@H]1C=C2,78.7%,,94.7%,92.5%,86.3%,83.8%,73.5%,81.3%,99.8%,76.2%
COc1ccc(-c2c(-c3cc4c(c(OC)c3OC)OCO4)noc2N)cc1,27%,,40.6%,32.4%,12.2%,16.5%,37.5%,43.7%,49.7%,22.8%
COc1cc(/C=N/NC(=O)c2cnn3c2NC(c2ccccc2)C3)ccc1OC1CCCC1 (stereo unspecified),24.6%,11.8%,39.1%,33%,10.1%,25.6%,,21.7%,40.3%,
Oc1ccc(Cl)cc1CNc1nc2ccccc2[nH]1,15.9%,,111%,55%,-5.5% (active),49%,-68.1% (active),-78.1% (active),-82.6% (active),70.5%
FCOC(C(F)(F)F)C(F)(F)F,103%,,108%,94.1%,106%,103%,104%,101%,126%,109%
O=C(c1cnn2c1NC(c1ccc(F)cc1)C2)N1CCCCC1 (stereo unspecified),102%,,100%,97.1%,96.9%,97.8%,101%,103%,103%,84.8%
CCOC(=O)n1cc(C2=C(c3cn(C)c4ccccc34)COC2=O)c2ccccc21,12.2%,,30.5%,14.9%,28.3%,-7.08% (active),26.1%,18.7%,47.7%,26.4%
COc1c(Cl)ccc2c(-c3nc4cc(Cl)c(F)cc4s3)cc(=O)oc12,82%,5.31% (active),96%,99.1%,84.3%,,91.7%,-80.2% (active),111%,
O=C1CCC(N2C(=O)c3cccc(NCCOCCOCCNC(=O)c4cc5c(o4)C(=O)c4ccccc4C5=O)c3C2=O)C(=O)N1 (stereo unspecified),55.1%,,-24.3% (active),-42% (active),6.46% (active),-98.2% (active),-81.8% (active),-74.1% (active),-38.7% (active),-98.2% (active)
Cc1cc(=O)c2c(C)ccc(C)c2[nH]1,101%,111%,99.8%,100%,,110%,96.4%,97.7%,109%,
CCCN1CCN(c2ccc3nc(-c4ccc5nc(-c6ccc(C(F)(F)F)cc6)[nH]c5c4)[nH]c3c2)CC1,-55.1% (active),,-93.8% (active),-82.2% (active),-68% (active),37.2%,72.9%,-92.9% (active),-94.6% (active),32.5%
CCC(=O)Nc1nnc(Cc2ccc(OC)c(OC)c2)s1,31.7%,,2.39% (active),-52.9% (active),9.29% (active),46.6%,-3.8% (active),15.6%,-97.7% (active),-83.3% (active)
